# ChEMBL document CHEMBL4513216, “Probing the Open Global Health Chemical Diversity Library for Multistage-Active Starting Points for Next-Generation Antimalarials” (ACS Infect Dis, 2020)
# In all, about 69,000 compounds went through this assay and about 8,600 (12%) showed an effect of 50% or more. This excerpt belongs to a sample that is enriched for strong results.
# Tested on: Plasmodium berghei
# Experiment: Screen against P. berghei liver stage (PbLuc), transformed with Luciferase, at 10uM
# Format: functional, HepG2
# Conditions: tested at 10 uM
row,Compound,INHIBITION [%]
1,Cn1cc(NS(=O)(=O)c2ccc(F)c(F)c2)ccc1=O,23.5
2,CC(C)=CCN1CC2(CCN(Cc3ncc[nH]3)CC2)CC1=O,4.82
3,c1cnc(N2CCOCC3(CN(Cc4nccs4)CCO3)C2)nc1 (stereo not given),-34.7
4,O=C(CCc1nccs1)N1CCCC(n2cccn2)C1 (stereo not given),38.5
5,O=C(c1cnccn1)N1CCN(Cc2cccnc2)c2ncccc2C1,11.5
6,O=C(c1ccncc1)N1CCCC1C1CCN(Cc2ccccc2)CC1 (stereo not given),51.1
7,Cn1cc(-c2nnc3sc(C4CC4)nn23)cn1,0.87
8,N#Cc1c(Cl)nsc1NCc1cccnc1OC1CCCC1,85.9
9,CC(NC(=O)C1=NN(C)C(=O)CC1)c1ccccc1Cl (stereo not given),35.4
10,Cc1cc(C)c2cc(CNCc3ccccc3)c3nn(C)c(=O)n3c2c1,73.4
11,CNC(=O)CN1CCCC12CCN(C(=O)c1ccsc1)CC2,-0.937
12,CNS(=O)(=O)c1cccc(C(C)NCc2ccncc2)c1 (stereo not given),32.9
13,CC(C)c1nc(C2CCCN2Cc2cc(=O)n(C)c(=O)n2C)no1 (stereo not given),33.8
14,O=C(CNCCn1cccn1)NCC1(c2ccccc2)CCOCC1,25.4
15,CSc1nccc(N2CCC(NCc3nc(C)cc(C)n3)CC2)n1,8.7
16,O=C(c1ccccn1)N1CCc2c(nc(-c3ccncc3)[nH]c2=O)C1,-12.1
17,CO[C@H]1C[C@@H](O)C12CCN(CCCOc1ccc(C(N)=O)cc1)CC2,33.7
18,Cc1cc2c(c(-c3cncc(C(=O)N4CCCC4)n3)c1)OC(CN)C2 (stereo not given),57.3
19,Cc1ccc(CC(=O)N2CCCCC2Cn2cccn2)cn1 (stereo not given),30.3
20,CCOCCN1CCN(Cc2csc(-c3cnn(C)c3)n2)CC1,-22.1
21,CC1CN(CC(=O)NCc2cccs2)CCN1c1nccs1 (stereo not given),36.1
22,CN1CCC(n2nc(CC3CC3)nc2-c2ccc(F)cc2Cl)CC1,34.9

row,Compound,INHIBITION [%]
1,CC(C)CN(CC(F)(F)F)S(=O)(=O)c1cc(C(N)=O)n(C)c1,-36.4
2,CCc1nc(CC)n(CC(=O)NCc2cccc(C)c2)n1,13
3,COc1cc(C(C)=O)ccc1OCC(=O)N(Cc1ccsc1)C1CC1,-16
4,CC(C)(C)n1cc(NCc2cscn2)cn1,29.4
5,O=C(C1CCOCC1)N1C[C@H]2CCC[C@@]2(COCc2ccccn2)C1,53
6,CC(=O)N1CCC(c2cncc(N3CCCC(O)C3)n2)CC1 (stereo not given),-6.73
7,COc1ccccc1-c1cc(C(=O)Nc2nc[nH]n2)[nH]n1,-36
8,CCNC(=O)[C@@H]1C[C@H](NC(=O)c2cncnc2C)CN1Cc1ccsc1,22.6
9,O=C(COCc1nc(-c2ccncc2)no1)N1CCCC1,16.8
10,CC(NC(=O)NC1CCN(Cc2ccccc2)CC1)c1nncn1C (stereo not given),-12.3
11,O=C(Cc1cccc(F)c1)N1CCc2ncnc(NC3CCC3)c2CC1,53
12,COC(=O)N1CCC(Oc2ccc(C(=O)NCCN(C)C)cc2Cl)CC1,-56.4
13,CC(=O)Nc1ncc(S(=O)(=O)Nc2ccc(C)cc2)s1,77.2
14,O=C(Nc1nccs1)NC1CCN(Cc2ccccn2)CC1,17.4
15,Cc1ccccc1CN1CCCN(C(=O)c2ccn(C)c(=O)c2)CC1,-7.46
16,Cc1c(C2CC2)n[nH]c1NC(=O)C1CCCN(C(=O)NCC(C)C)C1 (stereo not given),35.7
17,Cc1cccc(CN2CC3(CCN(C4CCOC4)CC3)OCC2=O)n1 (stereo not given),5.56
18,CN1CCCN(C(=O)c2ccn3ccnc3c2)CC1,-60.7
19,CC(C)n1nc(CNc2ncccn2)c2c1CN(C1CCOCC1)CC2,-18.2
20,O=C(Nc1ccc2c(ccn2CCN2CCOCC2)c1)c1ccccn1,-4.15
21,Cc1cc(CN2CC[C@H]3C[C@H](c4nccs4)O[C@@H]3C2)no1,25
22,O=C(c1cncs1)N1CCC(Cc2cnc3[nH]ccc3c2)CC1,64.1

row,Compound,INHIBITION [%]
1,CC(CO)NS(=O)(=O)c1cccc(C(C)C)c1 (stereo not given),26.6
2,CC1CN(C)CCN1C(=O)Nc1nc(-c2cccn2C)cs1 (stereo not given),47
3,O=C(c1ncccn1)N1CC[C@H]2OCC[C@@]2(COc2ccccn2)C1,-1.15
4,Cc1ccc(C)c(S(=O)(=O)NC(=O)c2cccc3c2OCCO3)c1,68.8
5,COC(=O)c1cccn1C1CCN(C(=O)c2c(C)noc2C)CC1,36.1
6,CC(c1cccnc1)N(C)Cc1csc(-c2ccccn2)n1 (stereo not given),-45.8
7,CCn1cnnc1C1CCN(C(=O)c2cc(C)n(CC)c2C)CC1,-10.6
8,COc1cc(Cl)ccc1C(=O)N1CCCC(n2nc(C)nc2C)C1 (stereo not given),19.4
9,CC(C)CN1CCC(N2CCC(C(=O)N(C)C)CC2)CC1,18.6
10,CCC1(CO)CCCN(C(=O)c2ccc(N3CCN(C)CC3)cc2)C1 (stereo not given),53.5
11,N#CCCNC(=O)CN1CC(n2cccn2)C1,53
12,Cc1nc(C)n(CC2CCCN2CCOc2ccccc2F)n1 (stereo not given),-83.4
13,O=C(Cc1csc(-c2cccc(Cl)c2)n1)NCc1cccc(C(=O)O)c1,34.5
14,O=C(Nc1ccc(CCN2CCOCC2)cc1)C1CCCC1,-7.85
15,Cc1ccc(C(=O)NCC(C)Cn2ccnc2C)c(=O)[nH]1 (stereo not given),55.5
16,Cc1ccc(CNC(=O)c2nc3c(n2C)CCN(c2ncccn2)C3)o1,48.4
17,CN(Cc1cccs1)C(=O)CN1CCCCC1Cn1cncn1 (stereo not given),59.3
18,Cn1ncc(N2CCC(CNC(=O)[C@@H](N)c3ccccc3)CC2)cc1=O,-12.4
19,CC(C)c1nnc2ccc(N3CCC(C(=O)O)CC3)nn12,-9.3
20,CN1CCN(CCOc2ccc(NC(=O)c3ccoc3)cc2)CC1,-6.99
21,CN(Cc1ccccc1)C(=O)CN1CCOC(Cn2cncn2)C1 (stereo not given),-9.37
22,CN(Cc1ccccn1)C1CCCN(Cc2noc(C3CC3)n2)C1 (stereo not given),16.9

row,Compound,INHIBITION [%]
1,CS(=O)(=O)CC(=O)N1C[C@H]2CCC[C@@]2(COCc2ccccn2)C1,25
2,CCC1CCN(CCn2cnc3c(C)csc3c2=O)CC1,-7.25
3,Cc1cc(C(N)=O)nc(C2(C)CCCN2Cc2cnn(C)c2)n1 (stereo not given),18.3
4,O=C(Nc1nnc(C2CC2)s1)NC1CCOc2ccccc21 (stereo not given),54.4
5,O=S(=O)(NCc1ccnc(-n2ccnc2)c1)c1cncc(Cl)c1,15.2
6,COc1ccc(CN(C(=O)C2CCOCC2)c2ccncc2)cc1,1.7
7,CCN1CCN(c2ccc(C(=O)NCCOC)cc2F)CC1,76.7
8,CCOc1c(Br)cc(CNCCc2nnc3n2CCCCC3)cc1OC,55.4
9,CCC(CC)C(=O)NCC1(NC(C)c2ccccc2)CCOCC1 (stereo not given),59.3
10,CC(C)Sc1ncccc1C(=O)NCc1ccoc1,42.9
11,O=S(=O)(C1CC1)N1CCCn2cnc(COc3cccnc3)c2C1,-4.26
12,C[C@@H]1C(=O)NC[C@H]2CN(CCc3ccccc3)C[C@H]21,26.6
13,Cc1nn(C2CCCC2)c2nc(C(C)(C)CN3CCN(C)CC3)[nH]c12,49.4
14,COC(=O)CC1CCN(C(=O)c2ccc(C)cc2)CC1,28.7
15,Cc1nc(C)n(CC2CCCN2CCOc2ccccc2C#N)n1 (stereo not given),17.4
16,CCc1ncc(C(=O)N(CCOC)Cc2ccccc2F)cn1,41.5
17,CC(C)CC(=O)NCCn1nc(C2CCNC2)c2cccnc21 (stereo not given),44.8
18,CC(C)(C)S(=O)(=O)c1ccc(N2CCC(n3cccn3)CC2)cn1,-8.66
19,O=C(C1CCC1)N1C[C@H]2CC[C@@H](C1)N(S(=O)(=O)c1cccnc1)C2,-70.7
20,O=C(CN(Cc1ccccc1)CC1CCOCC1)Nc1nccs1,-1.53
21,Cc1cc(C(=O)N2CCc3nc(N4CCOCC4)nc(C)c3C2)c(C)o1,55.7
22,CCOc1ccc(NC(=O)N(C)Cc2cnn(C)c2)c(C)c1,11.9

row,Compound,INHIBITION [%]
1,N#Cc1ccccc1CN1CCC(CN2CCOCC2)C1 (stereo not given),-19.8
2,O=C(c1cc[nH]n1)N(Cc1ccc(F)cc1)CC1CC1,-24
3,O=C(O)c1ccc(N2CCC(Oc3ccc(Cl)cc3)CC2)nc1,29.4
4,CN(CC1CC1)c1ccc2ccc(C(=O)NCCc3ccccc3)cn12,38.3
5,CSCC(CCO)NC(=O)Nc1cccc(Br)c1 (stereo not given),-4.94
6,CC(C)(O)CCc1cccc(C(=O)NCc2nccs2)c1,56.3
7,NC(c1ccc(Cl)cc1)c1cccs1 (stereo not given),22.5
8,N#Cc1cccn(CCOc2ccc(Cl)cc2)c1=O,77.2
9,CCOC(=O)N1CCC(NCC2CCN(c3cnn(C)c(=O)c3)C2)CC1 (stereo not given),26.6
10,Cn1cncc1CNC1CC2(CCN(S(C)(=O)=O)CC2)c2ccccc21 (stereo not given),23.1
11,Cc1cc(O)cc(=O)n1CCCC(=O)Nc1n[nH]c2cc(Br)ccc12,3.93
12,CN(C)c1cc(C(=O)NC2(c3cccc(F)c3)CCOCC2)ccn1,27.5
13,Cc1ccc(Cn2cc(C)c(N)n2)cc1,8.53
14,CCC(CC#N)n1ccc(C(F)(F)F)n1 (stereo not given),21.9
15,CS(=O)(=O)N[C@@H]1COC[C@@H]2CN(Cc3ccoc3)C[C@@H]21,15.4
16,O=C(c1ccc2ccccc2n1)N1CCC2(CCN2c2ncccn2)C1 (stereo not given),-47
17,CS(=O)(=O)N1CC[C@]2(C[C@@H](Oc3ccccn3)CO2)C1,29
18,c1cc2n(n1)CC(CNCc1ccc(OC3CCCC3)nc1)CN2 (stereo not given),41.5
19,c1cnn(C[C@@H]2C[C@@H]3CN(CC4CC4)CC[C@@H]3N2c2nccs2)c1,79.2
20,CC(=O)c1cc(Br)cc(F)c1OCC(=O)NC(C)C,56.9
21,CNS(=O)(=O)c1ccc(CN2CCCN(c3ccccc3)CC2)cc1,48.2
22,CN(C)C1CCN(C(=O)C2SCCc3ccccc32)CC1 (stereo not given),19.2
